Screening results from PubChem.
Only some compounds are listed: those with a hit (about 0.9% of all), similar ones and a draw of the others.
BJeLR viab HTS – BJeLR cell viability reduction; 0.64% of 30,000 active; viability loss activity score, % (no concentration beside the values); AID 2275; BJeLR fibroblasts viability, CellTiterGlo ATP luminescence, 48 h; HRASV12, hTERT and SV40 LT/ST transformed; in the data active means viability loss activity score above about 50%;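 further: higher score means fewer live cells and less ATP luminescence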
A1 inh – blocks A1 activity; 0.51% of 21,000 active; MEF A1-2A-BIM cells, caspase-Glo luminescence, 3 h; percent of clofoctol signal, DMSO as zero; caspase activation, % (no concentration beside the values);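 active means most replicate scores above 10, or exactly half above 10 with mean activity above 10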;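 further: effector caspase 3 and 7 activity cleaving a DEVD luciferin substrate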
* marks the source's active call; other numbers are inactive results; . = not tested or not shown.

SMILES | BJeLR viab HTS | A1 inh
CC(=O)Nc1ccc(Nc2ncnc3c2c(-c2ccccc2)cn3-c2cccc(C)c2)cc1 | -5.7 | -0.8
CCOc1ccc(/C=C2\SC(N3CCCC3)=NC2=O)cc1 | -0.5 | 0.4
COc1cccc2c1C(=O)c1c(O)c3c(c(O)c1C2=O)C[C@@](O)(C(=O)CO)C[C@@H]3OC1CC(N)C(O)C(C)O1 (stereo partly specified) | 105.7* | 14.7*
CC(=O)O[C@H]1C(=O)[C@@]2(C)C([C@H](OC(=O)c3ccccc3)[C@]3(O)C[C@H](OC(=O)[C@H](O)[C@@H](NC(=O)c4ccccc4)c4ccccc4)C(C)=C1C3(C)C)[C@]1(OC(C)=O)CO[C@@H]1C[C@@H]2O (stereo partly specified) | 50.2* | 2.2
O=C(Cn1c(=O)c2sccc2n(CC(=O)Nc2cccc(F)c2)c1=O)NCCc1ccccc1 | 2.1 | .
Cn1c(=O)oc2cc(S(=O)(=O)NC(Cc3ccccc3)C(=O)NCc3ccco3)ccc21 (stereo unspecified) | -0.9 | .
COCC(C)NC(=O)c1cccc(OC)c1 (stereo unspecified) | -7.3 | 0.2
CC1=CC(C)(C)N(C(=O)Nc2ccc(C)cc2)c2ccccc21 | 3.3 | .
CCn1c(=O)c2cc(C(=O)N(C)CCC#N)sc2c2ccccc21 | -5.0 | .
O=C(CSc1nn(-c2ccccc2)c(=S)s1)N1N=CCC1c1ccccc1 (stereo unspecified) | -0.5 | -0.7
CCCCC1CCC(C(=O)Nc2c3c(nn2-c2ccc(F)cc2)CS(=O)(=O)C3)CC1 (stereo unspecified) | 0.1 | 15.4*
CCC(C)NC(=O)c1ccc2c(c1)N=C(C)c1cc(Cl)ccc1S2 (stereo unspecified) | 5.9 | .
CCCc1nc2sc3c(N4CCCC4)ncnc3c2c2c1CCCC2 | -0.9 | .
COc1cc(SC)ccc1C(=O)Nc1ccccc1C(N)=O | 3.6 | 0.2
Cc1ccc(NC(=O)CSc2nc3c(sc4ccccc43)c(=O)n2CC2CCCO2)cc1C (stereo unspecified) | 1.4 | 33.3*
O=C(O)CSc1c2c(nc3cc(C(=O)NCc4cccs4)ccc13)CCCC2 | -8.0 | .
O=C1CC(=O)N(c2ccccc2)N1c1ccccc1 | 0.6 | 1.0
CC(=O)N[C@H]1[C@H](O[C@H]2CC[C@@]3(C)C(CC[C@]4(C)C3CC=C3[C@@H]5CC(C)(C)CC[C@]5(C(=O)OC5OCC(O)C(O)C5O)C(O)C[C@]34C)C2(C)C)O[C@H](COC2OCC(O)C(OC3OCC(O)C(O)C3O)C2O)[C@@H](O[C@@H]2O[C@@H](C)[C@H](O)[C@@H](O)[C@H]2O[C@@H]2O[C@@H](C)[C@H](O)[C@@H](O)[C@H]2O)[C@@H]1O (stereo partly specified) | 1.3 | 34.8*
Cc1cccc(-n2cc(-c3cc4cc(Cl)ccc4oc3=O)[nH]c2=S)c1 | 48.3 | .
O=C(Cc1ccccc1)Nc1ccc(-c2cn3cccnc3n2)cc1 | 1.0 | .
COc1ccc(C2C(C(=O)N3CCCCC3)c3ccccc3C(=O)N2Cc2ccc(F)cc2)cc1 (stereo unspecified) | 7.5 | .
C[C@H]1CC[C@@H]2[C@@H](C(=O)c3c(O)c([C@]4(O)CC[C@@H](O)[C@H]5O[C@H]54)cn(O)c3=O)[C@@H](C)C=C[C@H]2C1 | 52.9* | 46.5*
CCCOc1cccc(C(=O)Nc2ccc(C(=O)OC)cc2)c1 | 2.7 | -1.1
O=C1C(c2c(O)[nH]c3ccccc23)=Nc2ccccc21 | 5.9 | -2.3
CC1=CC(C)(C)N(S(=O)(=O)c2ccc(C)cc2)c2ccccc21 | 56.7* | 0.8
SMILES | BJeLR viab HTS | A1 inh
O=C(C1CC1)N1CCc2cc(Br)cc(S(=O)(=O)NCCc3ccccc3Cl)c21 | 0.9 | .
C=C1C(=O)O[C@@H]2C3C(=C(C)[C@@H](O)[C@@H](OC(=O)/C(=C/C)COC(C)=O)[C@@H]12)C(=O)[C@H]1O[C@@]31C (stereo partly specified) | 89.7* | 0.9
Nc1nc(Cl)nc2c1ncn2C1C[C@@H](O)C(CO)O1 (stereo partly specified) | -16.5 | 1.2
Cc1cc(Sc2nnc(/N=C/N(C)C)s2)c2ccccc2n1 | 53.7* | -0.1
CCCOc1ccc2nc(NC(=O)OC)[nH]c2c1 | 58.1* | 2.4
COc1ccc(C2C(C(=O)N3CC(C)CC(C)C3)CCC(=O)N2c2ccc(OC)cc2)cc1 (stereo unspecified) | -5.4 | .
C=C(C)C(=O)O[C@H]1[C@H]2C(=C)C(=O)O[C@@H]2C[C@@H](C)/C=C/C(=O)[C@](C)(O)[C@@H]1OC(C)=O | 59.5* | 1.5
C[C@@H]1CN([C@H](C)CO)C(=O)c2cc(NS(=O)(=O)c3cccs3)ccc2O[C@H]1CN(C)C(=O)Nc1ccc(F)cc1 | 4.4 | -0.2
CCOc1ccc(-c2c(C#N)c(N)nc(SCC(=O)c3ccc(Cl)cc3)c2C#N)cc1 | 4.2 | 16.4*
CCc1c(C)c(C#N)c2nc3ccccc3n2c1N1CCN(CCO)CC1 | -1.0 | .
Cn1c(=NC(=O)c2cc(-c3ccccc3)nc3ccccc23)sc2cc(S(C)(=O)=O)ccc21 | 6.2 | .
COc1cc(Nc2nc(SCC(=O)c3ccc(O)c(O)c3)nc3ccccc23)cc(OC)c1 | 5.2 | -0.1
O=C1C[C@H](c2ccccc2)Oc2c(Cc3ccccc3O)c(O)cc(O)c21 | 9.6 | -0.7
